An excerpt weighted towards active compounds, which were near 21% of everything screened.
TDP1 cell noCPT = qHTS for Inhibitors of human tyrosyl-DNA phosphodiesterase 1 (TDP1): qHTS in cells in absence of CPT. DT40 Tdp1-/- hTDP1 cells, no CPT, ATP luminescence, 48 h. Potency, µM (titrated, usually from 46.2 µM), without a hit: top-dose activity change, negative = growth inhibition, hits mostly inhibitors. 420,000 tested, 15% active; further: potency means the concentration at half of the fitted maximal effect; nearly all actives have a fitted effect of over 55% in size
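Camptothecin absent (DMSO only). Human TDP1-complemented DT40 knockout cells, 400 cells/well, 37 °C for minimum 48 hr; ATP measured via CellTiter-Glo, 30 min dark incubation, luminescence.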
ELG1 DNA repair = blocks ELG1-dependent DNA repair in HEK293T cells; HEK293T ELG1-luciferase reporter, luminescence, 16 h; DNA damage induced by 5-fluorouridine; Potency, µM (doses to about 46.1 µM), for inactives: at the highest dose activity change, negative = inhibition, usual class: inhibitors; 330,000 tested, 2.3% active; further: potency means the concentration at half of the fitted maximal effect; nearly all actives have a fitted effect of over 55% in size
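5-Fluorouridine DNA damage + compound/DMSO, 2,000 cells/well, 16 h, 37 °C/5% CO2. ONE-Glo, 30 min RT, luminescence. Readout = decrease in reporter signal.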
Gal4-VP16 FLuc = inhibits Gal4-VP16 luciferase reporter, ROR gamma counter-screen; Drosophila S2 Gal4-VP16 UAS-luciferase, luminescence, 20 h; Potency, µM (titrated, usually from 53.6 µM), for the others: top-dose activity, negative = inhibition, usual class: inhibitors; 310,000 tested, 3.5% active;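 further: Gal4-VP16 expression switched on by copper sulfate through the metallothionein promoter; potency means the concentration at half of the fitted maximal effect; nearly all actives have a fitted effect of over 50% in size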
TDP1 cell CPT = growth inhibition of DT40 Tdp1-/-;hTDP1 cells with camptothecin (screen for TDP1 inhibitors); chicken DT40 Tdp1-/-;hTDP1 cells + 20 nM CPT, ATP luminescence, 48 h; 420,000 tested, 12% active; Potency, µM (series often up to 46.2 µM), for the others: top-dose activity change, negative = growth inhibition, hits mostly inhibitors; further: potency means the concentration at half of the fitted maximal effect; nearly all actives have a fitted effect of over 55% in size
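Chicken DT40 Tdp1-/- cells complemented with human TDP1, 400 cells/well, exposed to compounds plus 20 nM camptothecin for at least 48 h at 37 C; viability read as ATP content by CellTiter-Glo luminescence.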
IL-1B inflam inh = inhibitors of inflammasome signaling (IL-1 beta secretion) | 360,000 tested, 4.7% active | activity change, % at 57.5 µM | THP-1 LPS/ATP IL-1B secretion, AlphaLISA, 16 h; active compounds read low; in the data active means activity change below about -50%; inconclusive means mostly about -30% to -49%
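THP-1 cells pretreated 1 hr with compounds (up to 57.5 uM final), then stimulated with LPS (250 ng/mL final) plus ATP (1.25 mM final); secreted IL-1B measured by AlphaLISA after 16 hr, decreased signal indicating inhibition.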
RORg inh = blocks mouse ROR gamma transcriptional activity. Potency, µM (highest dose often 53.6 µM), inactives show at the highest dose activity change, negative = inhibition, actives largely listed as inhibitors. P51450. Drosophila S2 Gal4-RORgamma UAS-luciferase reporter, 20 h. 310,000 tested, 5.4% active; further: potency means the concentration at half of the fitted maximal effect; nearly all actives have a fitted effect of over 60% in size
Target sequence (P51450 whole entry, looked up, the tested form may be a part): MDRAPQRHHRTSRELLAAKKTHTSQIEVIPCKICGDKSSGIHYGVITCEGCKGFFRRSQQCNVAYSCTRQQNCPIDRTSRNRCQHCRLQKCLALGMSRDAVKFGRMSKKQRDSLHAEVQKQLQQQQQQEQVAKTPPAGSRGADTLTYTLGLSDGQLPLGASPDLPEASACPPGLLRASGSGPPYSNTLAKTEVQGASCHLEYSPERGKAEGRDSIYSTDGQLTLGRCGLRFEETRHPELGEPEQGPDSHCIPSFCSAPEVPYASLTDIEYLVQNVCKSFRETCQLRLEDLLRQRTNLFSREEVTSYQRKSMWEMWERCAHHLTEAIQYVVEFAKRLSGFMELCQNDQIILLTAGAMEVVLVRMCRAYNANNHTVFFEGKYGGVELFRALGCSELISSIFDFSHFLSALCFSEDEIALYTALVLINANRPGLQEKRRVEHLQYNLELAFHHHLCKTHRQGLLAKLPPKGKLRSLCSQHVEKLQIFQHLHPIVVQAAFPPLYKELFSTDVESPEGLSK
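Drosophila S2 cells stably expressing Gal4-DBD/mouse RORγ fusion under metallothionein promoter plus UAS-luciferase; compound 1 h, then 700 uM CuSO4 induction for 20 h at ambient temperature; inhibition read as reduced luminescence.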
Active calls of the source: *; ! = not active in a repeat. Unless noted, the call rests on the fitted dose curve; in most records, active means well fitted curve in the direction sought with a large enough effect; inconclusive means small, poorly fitted or top-dose-only effect, or another doubt; inactive means no such curve, though single readings can be large; an effect the other way counts as inactive or inconclusive. On the % scale 0 is the no-effect control and ±100 the full control effect.

`CC(C)COC(=O)c1ccccc1C(=O)OCC(C)C` gave TDP1 cell noCPT inconclusive, ELG1 DNA repair -5.9%, Gal4-VP16 FLuc -11.6%, TDP1 cell CPT inconclusive, IL-1B inflam inh 16.7 and RORg inh 19.9%.
For CCOP(=O)(OCC)OCC the results were TDP1 cell noCPT -16.0%, ELG1 DNA repair 15.7%, Gal4-VP16 FLuc 1.2%, TDP1 cell CPT 2.5%, IL-1B inflam inh -17.4 and RORg inh 11.0%.
`C[C@H]1CCC/C=C/[C@@H]2C[C@H](O)C[C@H]2[C@H](O)/C=C/C(=O)O1` gave TDP1 cell noCPT 0.651µM*, ELG1 DNA repair inconclusive, Gal4-VP16 FLuc -4.3%, TDP1 cell CPT 0.581µM*, IL-1B inflam inh -52.9* and RORg inh 17.4%.
For CC(c1nccs1)N(C)C(=O)c1cn(Cc2cccc3ccccc23)nn1 (stereo unspecified) the results were TDP1 cell noCPT -12.5%, ELG1 DNA repair inconclusive, Gal4-VP16 FLuc 8.7%, TDP1 cell CPT -21.5%, IL-1B inflam inh -2.7 and RORg inh 24.6%.
For CC(CC(C#N)(c1ccccc1)c1ccccc1)N(C)C (stereo unspecified) the results were TDP1 cell noCPT inconclusive, ELG1 DNA repair -0.1%, TDP1 cell CPT inconclusive and IL-1B inflam inh -17.2.
Screening COc1ccc(NC(=O)CCn2cc(C)c3ccccc32)cc1 returned TDP1 cell noCPT inconclusive, ELG1 DNA repair inconclusive, Gal4-VP16 FLuc 23.0%, TDP1 cell CPT -23.2%, IL-1B inflam inh -26.7 and RORg inh 31.6%.
`Cc1oc(-c2ccc(F)cc2F)nc1CN1C[C@@H]2C[C@@H](C1)c1cccc(=O)n1C2` gave TDP1 cell noCPT -23.2%, ELG1 DNA repair 7.0%, Gal4-VP16 FLuc -8.7%, TDP1 cell CPT 20.0%, IL-1B inflam inh 0.9 and RORg inh 19.5%.
O=C(Nc1ccc(Br)cc1)c1ccc(Cl)c(S(=O)(=O)N2CCCCCC2)c1 was read as TDP1 cell noCPT 16.4µM* and TDP1 cell CPT inconclusive.
For C=Cn1ccnc1P(O)(=S)c1nc(C)c(CCOC(C)=O)s1 (stereo unspecified) the results were TDP1 cell noCPT 4.9%, ELG1 DNA repair inconclusive, Gal4-VP16 FLuc inconclusive, TDP1 cell CPT 9.6%, IL-1B inflam inh 3.6 and RORg inh 11.2µM*.
`O=c1c(O)c(-c2ccc(O)c(O)c2)oc2c(O)c(O)cc(O)c12` gave TDP1 cell noCPT inconclusive, Gal4-VP16 FLuc -16.1%, TDP1 cell CPT 18.4µM* and RORg inh -14.0%.
For S=P(N1CCCCCC1)(N1CC1)N1CC1 the results were TDP1 cell noCPT 4.11µM*, TDP1 cell CPT 3.26µM* and IL-1B inflam inh -7.6.
`C[C@@H]1CN([C@@H](C)CO)C(=O)c2c(c3ccccc3n2C)-c2ccccc2CO[C@H]1CN(C)C(=O)[C@H](C)c1ccccc1` gave TDP1 cell noCPT 18.4µM*, TDP1 cell CPT 16.4µM* and IL-1B inflam inh -13.8.
`O=C1NO[C@@H]2CN[C@@H](C(=O)O)[C@H]12` gave Gal4-VP16 FLuc 5.6% and RORg inh -14.9%.
For O=C(CSc1nc2ccccc2c(=O)n1-c1ccc(F)c(Cl)c1)Nc1ccc2c(c1)CCC2 the results were TDP1 cell noCPT -18.8%, TDP1 cell CPT inconclusive and IL-1B inflam inh -0.2.
For CC[C@@]1(O)C(=O)OCc2c1cc1n(c2=O)Cc2cc3c(O)cccc3nc2-1 the results were Gal4-VP16 FLuc inconclusive and RORg inh 0.355µM*.
CC(=O)c1cn(CC(=O)NCCc2c[nH]c3ccccc23)c2ccccc12 was read as TDP1 cell noCPT 23.1µM*, ELG1 DNA repair inconclusive, Gal4-VP16 FLuc inconclusive, TDP1 cell CPT 16.4µM*, IL-1B inflam inh 49.6 and RORg inh -23.8%.
For C[C@H](N)C(=O)c1ccccc1 the results were TDP1 cell noCPT -14.0% and TDP1 cell CPT -9.8%.
COC(=O)C1=C(c2ccc(OC)c(OC)c2)C[C@@H]2CC[C@H]1N2C(=O)N1CCOCC1 was read as TDP1 cell noCPT inconclusive, ELG1 DNA repair inconclusive, TDP1 cell CPT 20.6µM* and IL-1B inflam inh 8.6.
`NC(=O)c1ccsc1NC(=O)COC(=O)Cc1ccccc1` gave TDP1 cell noCPT inconclusive, ELG1 DNA repair 2.3%, TDP1 cell CPT -5.6% and IL-1B inflam inh 18.6.
Screening Cc1ccccc1C1CC(=O)Nc2ccc3ccccc3c21 (stereo unspecified) returned TDP1 cell noCPT 11.6µM* and TDP1 cell CPT 11.6µM*.
`O=C(Nc1ccon1)c1cccn(Cc2cccc(Cl)c2)c1=O` gave TDP1 cell noCPT -0.9% and TDP1 cell CPT -21.7%.
For C#CCO the results were Gal4-VP16 FLuc 2.6% and RORg inh -9.3%.
For C=CC[C@@H](CC(=O)N(CCO)Cc1ccccc1)C(=O)NC[C@@H](OC(=O)[C@@H](CC=C)CC(=O)OC(C)(C)C)c1ccccc1 the results were TDP1 cell noCPT inconclusive, ELG1 DNA repair 20.6µM*, TDP1 cell CPT inconclusive and IL-1B inflam inh inconclusive.
`C=C(CC1(CNP(=O)(c2ccccc2)c2ccccc2)CC1)c1ccccc1` gave Gal4-VP16 FLuc -7.5% and RORg inh 20.8%.
Screening CCc1cccc(CC)c1NC(=S)N1CC2CC(C1)c1cccc(=O)n1C2 (stereo unspecified) returned TDP1 cell noCPT -6.8%, ELG1 DNA repair 4.3%, Gal4-VP16 FLuc -1.1%, TDP1 cell CPT -0.6%, IL-1B inflam inh 17.3 and RORg inh 1.6%.
For CC(C(=O)OC1CC2CCC(C1)N2C)c1ccc(Br)cc1 (stereo unspecified) the results were TDP1 cell noCPT 16.4µM* and TDP1 cell CPT 20.6µM*.
CCCCn1c(=O)c(C(=O)Nc2ccccc2C)c(O)c2ccccc21 was read as TDP1 cell noCPT 9.2µM*, ELG1 DNA repair 8.0%, Gal4-VP16 FLuc -24.3%, TDP1 cell CPT 8.2µM*, IL-1B inflam inh 29.9 and RORg inh inconclusive.

Screening results as filed in PubChem BioAssay.
